Inconclusive results are not listed. Active and inactive are the calls of the source. Rule for the calls, unless noted: active = hit-call score of the fitted dose curve at least 0.9, where 1 is the maximum; inconclusive = response in the unintended direction; inactive = score below 0.9.
Tests used:
[1] = biological target: Retinoic acid receptor alpha (Homo sapiens) (UniProt P10276); test: ATG_DR5_RAR_CIS: Attagene CIS-FACTORIAL HepG2 Assay for human Retinoic Acid Receptor Alpha (RARE), DR5 submotif (AID 2282934; active = hit-call score of the fitted dose curve at least 0.9, where 1 is the maximum; inactive = score below 0.9;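 for AC50: reporter responds to endogenous RAR alpha beta and gamma in HepG2 not RARA alone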); details: HepG2 Attagene cis-factorial RARE DR5 reporter, mRNA; actives raise or lower the signal
Retinoic acid receptor alpha (Homo sapiens), sequence (P10276 whole entry, looked up): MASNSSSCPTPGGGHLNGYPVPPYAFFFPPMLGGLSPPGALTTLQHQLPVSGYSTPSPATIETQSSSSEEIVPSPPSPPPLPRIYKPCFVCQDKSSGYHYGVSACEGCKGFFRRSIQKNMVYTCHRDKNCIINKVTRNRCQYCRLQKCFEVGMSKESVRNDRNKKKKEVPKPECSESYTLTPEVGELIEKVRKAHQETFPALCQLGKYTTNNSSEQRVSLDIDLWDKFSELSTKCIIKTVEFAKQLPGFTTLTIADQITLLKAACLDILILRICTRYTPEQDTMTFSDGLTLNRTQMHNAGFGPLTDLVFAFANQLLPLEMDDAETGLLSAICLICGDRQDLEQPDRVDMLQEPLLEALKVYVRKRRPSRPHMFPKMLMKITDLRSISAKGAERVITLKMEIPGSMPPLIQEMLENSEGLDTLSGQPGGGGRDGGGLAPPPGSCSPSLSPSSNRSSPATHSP
In short: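 Transfected HepG2 reporter cells are exposed to chemicals for 24 h. Then RNA is extracted and the DR5 element reporter transcript is measured by RT-PCR and capillary electrophoresis, with bidirectional curve fitting relative to DMSO.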

[2] = ATG_GRE_CIS: Attagene CIS-FACTORIAL HepG2 Assay for human Glucocorticoid Response Elements (GRE) (AID 2282947; active = hit-call score of the fitted dose curve at least 0.9, where 1 is the maximum; inactive = score below 0.9); details: HepG2 GRE cis-reporter, Attagene multiplex mRNA; actives raise or lower the signal
In short: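 Following 24 h chemical exposure of transiently transfected HepG2 cells, total RNA was reverse-transcribed and reporter cDNA amplified, fluorescently labelled and sized by capillary electrophoresis. Signal gain or loss was fitted relative to DMSO vehicle.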

[3] = ATG_VDRE_CIS: Attagene CIS-FACTORIAL HepG2 Assay for human Vitamin D Receptor Element (VDRE) (AID 2282968; active = hit-call score of the fitted dose curve at least 0.9, where 1 is the maximum; inactive = score below 0.9); details: HepG2 VDRE cis-reporter transcription, actives raise or lower the signal
In short: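 RT-PCR/CE readout of reporter mRNA; HepG2, transient transfection, 24 h dosing; DMSO baseline; bidirectional analysis.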

[4] = ATG_M_19_TRANS: Attagene TRANS-FACTORIAL HepG2 Assay for M19 Transcription Factor (Internal Marker) (AID 2282974); details: HepG2 Attagene TRANS-FACTORIAL M19 internal marker reporter
In short: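 Transfected HepG2 (GAL4-UAS MRTUs), 24 h compound, TriZol RNA, DNase-treated RT, reporter PCR, FAM label, HpaI digest, CE fluorescence; gain vs DMSO.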

[5] = ATG_GAL4_TRANS: Attagene TRANS-FACTORIAL HepG2 Assay for GAL4 (Internal Marker) (AID 2282976); details: HepG2 Attagene TRANS GAL4 internal marker reporter
In short: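 HepG2 cells transiently transfected with multiplexed GAL4-UAS reporter constructs were dosed for 24 h. Reporter mRNA was measured by RT-PCR, 6-FAM primer extension, HpaI digestion and capillary electrophoresis, and gain of signal was fitted relative to DMSO.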

[6] = biological target: Glucocorticoid receptor (Homo sapiens) (UniProt P04150); test: ATG_GR_TRANS: Attagene TRANS-FACTORIAL HepG2 Assay for human Glucocorticoid Receptor (GR) (AID 2282978); details: HepG2 Attagene TRANS GR reporter, mRNA transcription;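 note: activators score as hits since higher reporter transcript over DMSO is fitted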
Glucocorticoid receptor (Homo sapiens), sequence (P04150 whole entry, looked up): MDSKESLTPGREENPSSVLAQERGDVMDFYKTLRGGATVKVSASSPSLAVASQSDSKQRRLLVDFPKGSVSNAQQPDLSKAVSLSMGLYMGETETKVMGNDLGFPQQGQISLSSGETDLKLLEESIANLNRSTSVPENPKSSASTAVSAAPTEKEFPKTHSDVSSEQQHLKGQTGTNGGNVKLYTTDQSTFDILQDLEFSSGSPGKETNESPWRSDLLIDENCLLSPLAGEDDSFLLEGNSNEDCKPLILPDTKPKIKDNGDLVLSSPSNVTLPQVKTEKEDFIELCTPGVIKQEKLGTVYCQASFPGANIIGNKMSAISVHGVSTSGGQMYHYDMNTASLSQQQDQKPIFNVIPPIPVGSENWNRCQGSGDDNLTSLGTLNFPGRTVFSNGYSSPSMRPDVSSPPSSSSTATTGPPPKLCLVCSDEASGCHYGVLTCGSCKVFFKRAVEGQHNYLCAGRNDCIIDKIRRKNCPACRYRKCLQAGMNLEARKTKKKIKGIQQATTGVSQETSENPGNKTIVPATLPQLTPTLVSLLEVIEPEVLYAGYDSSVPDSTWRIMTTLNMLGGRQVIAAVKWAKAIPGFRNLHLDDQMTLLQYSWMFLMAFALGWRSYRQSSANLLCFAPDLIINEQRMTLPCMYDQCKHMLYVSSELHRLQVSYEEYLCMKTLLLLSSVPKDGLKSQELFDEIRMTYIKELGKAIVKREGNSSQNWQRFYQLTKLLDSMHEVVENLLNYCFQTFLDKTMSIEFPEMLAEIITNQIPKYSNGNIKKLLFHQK
In short: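 After 24 h incubation with test chemical, transfected HepG2 cells were lysed for RNA; reporter cDNA was amplified, FAM-labelled, HpaI-digested and sized on a capillary analyser. Signal gain relative to DMSO was scored.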

[7] = biological target: Oxysterols receptor LXR-beta (Homo sapiens) (UniProt P55055); test: ATG_LXRb_TRANS: Attagene TRANS-FACTORIAL HepG2 Assay for human Liver X Receptor beta (LXRb) (AID 2282981); details: HepG2 Attagene TRANS GAL4-LXRb reporter, mRNA
In short: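 In this TRANS format, exogenous chimeric NR-Gal4 protein activity, not endogenous factors, drives reporter expression in transfected human HepG2 cells. Exposure lasted 24 h; reporter mRNA was read by fluorescent capillary electrophoresis.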

[8] = biological target: Hepatocyte nuclear factor 4-alpha (Homo sapiens) (UniProt P41235); test: ATG_HNF4a_TRANS: Attagene TRANS-FACTORIAL HepG2 Assay for human Hepatocyte Nuclear Factor 4 alpha (HNF4a) (AID 2282982); details: HepG2 HNF4a transactivation reporter, mRNA readout
Hepatocyte nuclear factor 4-alpha (Homo sapiens), sequence (P41235 whole entry, looked up, the tested form may be a part): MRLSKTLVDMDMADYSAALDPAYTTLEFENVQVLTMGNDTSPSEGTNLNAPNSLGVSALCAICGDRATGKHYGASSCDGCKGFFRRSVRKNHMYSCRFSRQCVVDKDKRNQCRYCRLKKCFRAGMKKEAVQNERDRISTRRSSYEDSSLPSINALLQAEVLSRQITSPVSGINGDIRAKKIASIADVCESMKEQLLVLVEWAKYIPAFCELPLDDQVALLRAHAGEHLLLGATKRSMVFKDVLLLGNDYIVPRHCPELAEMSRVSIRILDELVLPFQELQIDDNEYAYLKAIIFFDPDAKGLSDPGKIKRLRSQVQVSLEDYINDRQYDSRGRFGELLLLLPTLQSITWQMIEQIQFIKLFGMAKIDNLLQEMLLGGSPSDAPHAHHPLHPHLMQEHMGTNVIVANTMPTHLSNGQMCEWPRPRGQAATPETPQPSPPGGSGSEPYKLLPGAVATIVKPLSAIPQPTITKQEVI
In short: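 Cells used were human HepG2, transiently carrying GAL4-UAS reporter units read out against exogenous NR-GAL4 chimeras. Reporter transcript levels after 24 h dosing were quantified by fluorescent RT-PCR and capillary electrophoresis.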

[9] = biological target: human Vitamin D Receptor (VDR), VDR (gene 7421) (UniProt P11473); test: ATG_VDR_TRANS: Attagene TRANS-FACTORIAL HepG2 Assay for human Vitamin D Receptor (VDR) (AID 2283022)
human Vitamin D Receptor (VDR), VDR (gene 7421), sequence (P11473 whole entry, looked up, the tested form may be a part): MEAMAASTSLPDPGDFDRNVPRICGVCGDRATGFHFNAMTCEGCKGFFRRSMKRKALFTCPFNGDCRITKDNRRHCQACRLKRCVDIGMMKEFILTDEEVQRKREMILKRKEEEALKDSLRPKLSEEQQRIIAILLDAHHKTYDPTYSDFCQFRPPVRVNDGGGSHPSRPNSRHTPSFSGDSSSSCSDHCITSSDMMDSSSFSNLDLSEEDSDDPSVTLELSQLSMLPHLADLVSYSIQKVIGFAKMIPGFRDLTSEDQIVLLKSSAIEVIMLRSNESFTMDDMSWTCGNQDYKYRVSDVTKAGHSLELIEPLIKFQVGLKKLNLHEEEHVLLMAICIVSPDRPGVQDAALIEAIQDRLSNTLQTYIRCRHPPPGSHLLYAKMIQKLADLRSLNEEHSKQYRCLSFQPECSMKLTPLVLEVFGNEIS
In short: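 HepG2 cells were transiently transfected with multiple GAL4-UAS reporter units, so signal reflects exogenous chimeric receptor-Gal4 activity. After 24 h compound exposure, reporter mRNA was measured by RT-PCR, fluorescent labelling and capillary electrophoresis, fitted for gain of signal versus DMSO.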

[10] = TOX21_p53_BLA_p2_viability: Viability Assessment in the Tox21 HCT-116 p53 Agonism Beta-lactamase Assay, Phase 2 (AID 2283591);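 note: compound exposure lasted 16 h at 37 °C; actives lower the ATP signal meaning cytotoxicity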
In short: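 HCT-116 p53-bla cells (4000/well) rested 5 h at 37C, then received compounds in DMSO (217-fold dilution) for 16 h at 37C, 5% CO2. After the CCF4 read, CellTiter-Glo was added; ATP luminescence was read after 30 min at room temperature.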

[11] = TOX21_p53_BLA_p3_viability: Viability Assessment in the Tox21 HCT-116 p53 Agonism Beta-lactamase Assay, Phase 3 (AID 2283593);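 note: cells exposed to compound for 16 h before reading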
In short: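 HCT-116 cells (4000/well) rested 5 h at 37C, then got DMSO compounds by pin tool (217-fold dilution) for 16 h at 37C, 5% CO2. After the bla read, CellTiter-Glo was added and luminescence read at 30 min, room temperature.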

[12] = TOX21_p53_BLA_p4_viability: Viability Assessment in the Tox21 HCT-116 p53 Agonism Beta-lactamase Assay, Phase 4 (AID 2283597);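 note: hits lower the luminescence signal meaning cytotoxicity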
In short: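 HCT116 p53-bla cells (4000/well) rested 5 h at 37C, then received compounds in DMSO (217-fold dilution) for 16 h at 37C, 5% CO2. CellTiter-Glo was added after the CCF4-AM read, and luminescence was read after 30 min at room temperature.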

[13] = CCTE_Harrill_HTTr_Apoptosis_MCF7: CCTE's 6-hour Apoptosis Assessment for the High-Throughput Transcriptomics (HTTr) Platform, in MCF-7 cells cultured in DMEM + 10% fetal bovine serum, Harrill Lab (AID 2284011; active = hit-call score of the fitted dose curve at least 0.9, where 1 is the maximum; inactive = score below 0.9)
In short: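 MCF-7 cells in DMEM + 10% fetal bovine serum were exposed to chemicals for 6 hours over an eight-point dilution series. Caspase-3/7 activation was imaged by high content imaging with CellEvent Caspase 3/7 Green; bidirectional fitting used DMSO as baseline.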

[14] = biological target: Nuclear receptor subfamily 4 group A member 2 (Homo sapiens) (UniProt P43354); test: ATG_NURR1_TRANS: Attagene TRANS-FACTORIAL HepG2 Assay for human Nuclear Receptor Related Protein 1 (NURR1) (AID 2282985); details: HepG2 Attagene TRANS reporter, mRNA readout
Nuclear receptor subfamily 4 group A member 2 (Homo sapiens), sequence (P43354 whole entry, looked up): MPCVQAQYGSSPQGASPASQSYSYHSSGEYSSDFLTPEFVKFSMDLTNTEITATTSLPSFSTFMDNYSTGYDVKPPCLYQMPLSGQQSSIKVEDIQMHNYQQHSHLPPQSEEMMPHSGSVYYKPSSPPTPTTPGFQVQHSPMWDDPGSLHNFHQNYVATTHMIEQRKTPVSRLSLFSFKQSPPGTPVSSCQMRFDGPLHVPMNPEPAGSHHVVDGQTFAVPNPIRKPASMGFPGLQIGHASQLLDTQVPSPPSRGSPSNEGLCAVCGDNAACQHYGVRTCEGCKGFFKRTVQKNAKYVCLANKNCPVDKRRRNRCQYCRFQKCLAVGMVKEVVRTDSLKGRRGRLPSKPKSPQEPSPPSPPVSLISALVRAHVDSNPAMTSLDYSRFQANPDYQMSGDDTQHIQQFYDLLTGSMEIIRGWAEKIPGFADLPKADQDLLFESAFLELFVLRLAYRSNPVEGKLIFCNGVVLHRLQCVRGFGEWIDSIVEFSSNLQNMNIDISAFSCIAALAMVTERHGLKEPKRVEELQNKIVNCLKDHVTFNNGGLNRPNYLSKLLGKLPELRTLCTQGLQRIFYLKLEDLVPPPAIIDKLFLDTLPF
In short: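 After 24 h chemical dosing, total RNA from transiently transfected HepG2 cells was reverse-transcribed and reporter cDNA PCR-amplified, FAM-labelled and analysed by capillary electrophoresis. Activity fitted in positive direction, DMSO as negative control.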

[15] = biological target: human RAR-related Orphan Receptor beta (RORb), RORB (gene 6096) (UniProt Q92753); test: ATG_RORb_TRANS: Attagene TRANS-FACTORIAL HepG2 Assay for human RAR-related Orphan Receptor beta (RORb) (AID 2283010)
human RAR-related Orphan Receptor beta (RORb), RORB (gene 6096), sequence (Q92753 whole entry, looked up, the tested form may be a part): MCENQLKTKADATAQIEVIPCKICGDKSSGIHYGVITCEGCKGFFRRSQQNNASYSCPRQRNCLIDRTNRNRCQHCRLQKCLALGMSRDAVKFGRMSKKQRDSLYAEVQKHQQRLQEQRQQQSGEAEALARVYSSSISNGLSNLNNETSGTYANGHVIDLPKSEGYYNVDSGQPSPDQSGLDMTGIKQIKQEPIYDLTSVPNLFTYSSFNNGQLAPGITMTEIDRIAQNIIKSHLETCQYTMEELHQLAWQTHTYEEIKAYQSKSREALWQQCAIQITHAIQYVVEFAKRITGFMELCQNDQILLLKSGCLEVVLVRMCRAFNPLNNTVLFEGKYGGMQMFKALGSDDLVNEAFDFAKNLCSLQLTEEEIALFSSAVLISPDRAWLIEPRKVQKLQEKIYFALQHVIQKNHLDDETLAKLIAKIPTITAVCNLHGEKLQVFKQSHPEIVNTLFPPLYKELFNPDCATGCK
In short: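 Readout is reporter-gene mRNA induction, detected as fluorescence after RT-PCR and capillary electrophoresis, fitted for gain of signal against DMSO controls. Transiently transfected HepG2 liver cells carrying GAL4-UAS reporter constructs were treated for 24 hours.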

[16] = biological target: human Peroxisome Proliferator-activated Receptor delta (PPARd), PPARD (gene 5467) (UniProt Q03181); test: ATG_PPARd_TRANS: Attagene TRANS-FACTORIAL HepG2 Assay for human Peroxisome Proliferator-activated Receptor delta (PPARd) (AID 2283002)
human Peroxisome Proliferator-activated Receptor delta (PPARd), PPARD (gene 5467), sequence (Q03181 whole entry, looked up, the tested form may be a part): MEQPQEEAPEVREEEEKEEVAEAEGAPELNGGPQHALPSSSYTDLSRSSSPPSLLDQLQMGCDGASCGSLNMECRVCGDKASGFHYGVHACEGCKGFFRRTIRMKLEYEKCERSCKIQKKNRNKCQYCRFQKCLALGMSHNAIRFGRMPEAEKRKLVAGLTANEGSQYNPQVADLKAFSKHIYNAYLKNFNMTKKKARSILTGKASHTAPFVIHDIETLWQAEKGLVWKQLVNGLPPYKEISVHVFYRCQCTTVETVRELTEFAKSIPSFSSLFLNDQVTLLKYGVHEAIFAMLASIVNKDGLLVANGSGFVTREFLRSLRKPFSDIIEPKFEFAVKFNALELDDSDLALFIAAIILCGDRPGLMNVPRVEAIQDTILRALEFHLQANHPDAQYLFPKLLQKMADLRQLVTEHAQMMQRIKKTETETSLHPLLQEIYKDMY
In short: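 Measured quantity: GAL4-UAS reporter transcript induction in HepG2 after 24 h chemical dosing, with NR-Gal4 chimeras supplied by transient transfection. Detection by RT-PCR and capillary electrophoresis; upward fit against DMSO.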

[17] = biological target: human RAR-related Orphan Receptor gamma (RORg), RORC (gene 6097) (UniProt P51449); test: ATG_RORg_TRANS: Attagene TRANS-FACTORIAL HepG2 Assay for human RAR-related Orphan Receptor gamma (RORg) (AID 2283011)
human RAR-related Orphan Receptor gamma (RORg), RORC (gene 6097), sequence (P51449 whole entry, looked up, the tested form may be a part): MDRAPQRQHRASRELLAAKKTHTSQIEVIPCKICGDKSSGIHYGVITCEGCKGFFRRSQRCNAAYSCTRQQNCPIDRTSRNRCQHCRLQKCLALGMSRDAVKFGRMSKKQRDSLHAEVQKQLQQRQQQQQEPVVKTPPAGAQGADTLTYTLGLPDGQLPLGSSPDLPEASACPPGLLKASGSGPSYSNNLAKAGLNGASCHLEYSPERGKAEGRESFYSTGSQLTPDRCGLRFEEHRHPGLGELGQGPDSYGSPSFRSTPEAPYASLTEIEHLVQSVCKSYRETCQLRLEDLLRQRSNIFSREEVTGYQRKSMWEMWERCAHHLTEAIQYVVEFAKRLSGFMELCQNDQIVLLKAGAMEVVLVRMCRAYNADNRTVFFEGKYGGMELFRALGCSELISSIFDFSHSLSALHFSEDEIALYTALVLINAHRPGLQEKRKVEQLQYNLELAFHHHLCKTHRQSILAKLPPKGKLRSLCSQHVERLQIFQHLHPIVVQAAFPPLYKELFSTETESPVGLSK
In short: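 Readout: reporter transcript induction (RT-PCR, fluorescent primer extension, capillary electrophoresis) after 24 h compound exposure of transiently transfected HepG2 cells carrying a RORg-Gal4 chimera and GAL4-UAS reporters; DMSO served as baseline, with increasing signal fitted.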

[18] = biological target: Bile acid receptor (Homo sapiens) (UniProt Q96RI1); test: ATG_IR1_CIS: Attagene CIS-FACTORIAL HepG2 Assay for human Nuclear Receptor Subfamily 1 Group H Member 4 (NR1H4), IR1 submotif (AID 2282946; active = hit-call score of the fitted dose curve at least 0.9, where 1 is the maximum; inactive = score below 0.9); details: IR1 reporter transcription, actives raise or lower the signal
Bile acid receptor (Homo sapiens), sequence (Q96RI1 whole entry, looked up): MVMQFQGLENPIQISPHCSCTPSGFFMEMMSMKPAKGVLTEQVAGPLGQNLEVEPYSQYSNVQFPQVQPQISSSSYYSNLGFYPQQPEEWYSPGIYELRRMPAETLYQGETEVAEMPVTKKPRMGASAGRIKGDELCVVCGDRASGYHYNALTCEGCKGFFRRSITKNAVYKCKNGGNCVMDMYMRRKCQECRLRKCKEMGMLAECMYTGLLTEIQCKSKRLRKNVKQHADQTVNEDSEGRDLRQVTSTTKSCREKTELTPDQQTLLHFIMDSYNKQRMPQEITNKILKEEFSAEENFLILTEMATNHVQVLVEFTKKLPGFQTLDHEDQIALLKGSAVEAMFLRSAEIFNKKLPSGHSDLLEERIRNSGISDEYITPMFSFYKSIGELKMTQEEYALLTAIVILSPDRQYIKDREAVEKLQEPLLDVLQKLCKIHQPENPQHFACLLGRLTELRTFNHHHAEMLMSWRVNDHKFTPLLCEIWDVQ
In short: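 Transient MRTU transfection, HepG2; 24 h dosing; RNA → RT-PCR → 6-FAM primer extension → HpaI digest → capillary electrophoresis fluorescence. Gain/loss of signal fitted relative to DMSO.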

[19] = ATG_M_06_TRANS: Attagene TRANS-FACTORIAL HepG2 Assay for M06 Transcription Factor (Internal Marker) (AID 2282983); details: HepG2 Attagene TRANS M06 internal marker reporter
In short: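 HepG2 cells transiently transfected with multiplexed GAL4-UAS reporter transcription units; after 24 h compound exposure, reporter mRNA measured by RT-PCR, FAM-labelled primer extension, HpaI digestion and capillary electrophoresis. Gain-of-signal fitted versus DMSO baseline; background control readout.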

[20] = ATG_ERE_CIS: Attagene CIS-FACTORIAL HepG2 Assay for Estrogen Response Element (ERE) (AID 2282940; active = hit-call score of the fitted dose curve at least 0.9, where 1 is the maximum; inactive = score below 0.9); details: HepG2 ERE cis-reporter, Attagene RNA transcript; actives raise or lower the signal
In short: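 Human liver cells (HepG2) bearing transiently transfected, promoter-regulated reporter units were exposed 24 h. Reporter mRNA induction was detected by capillary electrophoresis of labelled RT-PCR products and fitted bidirectionally to DMSO.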

Measured: AC50

N#Cc1cc(I)c(O)c(I)c1
active: [3] 30.8 µM
not listed: [14] | [15] | [16] | [17] | [18] | [19] | [20]
inactive: all other assays above

Cc1ncc(C[n+]2csc(CCO)c2C)c(N)n1
inactive: [1] | [3] | [4] | [5] | [7] | [8] | [14] | [15] | [10] | [11]

C=CC(=O)OCC(CC)CCCC (centres undefined)
active: [1] 19.8 µM
not listed: [2] | [8] | [15] | [18] | [19] | [20]
inactive: all other assays above

O=C(NCNC(=O)NC1C(=O)NC(=O)N1CO)NC1C(=O)NC(=O)N1CO (centres undefined)
inactive: [1] | [18] | [2] | [19] | [16] | [15] | [17] | [12]

CC1(C)C(=O)NC(=O)NC1=O
not listed: [1] | [6] | [7] | [9] | [13] | [16] | [18] | [19]
inactive: all other assays above

CCOP(=O)(OCC)Oc1ccc([N+](=O)[O-])cc1
not listed: [2] | [3] | [5] | [6] | [8] | [14] | [17] | [20]
inactive: all other assays above

O=S(=O)(O)OOS(=O)(=O)O
inactive: [3] | [4] | [7] | [8] | [19] | [14] | [16] | [17]

CN1C(=O)CCS(=O)(=O)C1c1ccc(Cl)cc1 (centres undefined)
inactive: [1] | [2] | [3] | [5] | [8] | [19] | [16] | [13]

c1ccc(P(c2ccccc2)c2ccccc2)cc1
inactive: [2] | [3] | [6] | [19] | [16] | [10] | [11] | [12]
active: [20] 23.5 µM

CC(C)(Cl)Cl
inactive: [1] | [2] | [3] | [4] | [5] | [7] | [16] | [11] | [13]

CC(C)CCCCCCCOP(=O)(Oc1ccccc1)Oc1ccccc1
active: [20] 27.5 µM | [3] 1.66 µM | [14] 26.6 µM
inactive: [18] | [5] | [6] | [7] | [16] | [9] | [10] | [12]
